PubChem BioAssay (NCI)
This is part of a sample that, as a whole, favours compounds with a hit. Of some 83,000 tested, about 20% had one in any assay.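 The test compound was applied at a single concentration to cells in 96-well plates for 48 hours, and percent growth was recorded.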 Values without a mark were called inactive. Calls of active or inactive are those of the source. How the source made its calls: active means growth percent below 10; inactive means the rest.

Assays:
Assay in all cases: NCI-60 one-dose screen, 48 h (100 = growth as untreated, 0 = no growth, -100 = all killed)
Conditions in all cases: 10 µM unless noted
HCT-15 colon = tested on: HCT-15 colon
HT29 colon = tested on: HT29 colon
SNB-75 CNS = tested on: SNB-75 CNS
SNB-19 CNS = tested on: SNB-19 CNS
U251 CNS = tested on: U251 CNS
PC-3 prostate = tested on: PC-3 prostate
SK-MEL-5 melanoma = tested on: SK-MEL-5 melanoma
UACC-62 melanoma = tested on: UACC-62 melanoma
LOX IMVI melanoma = tested on: LOX IMVI melanoma
SK-MEL-28 melanoma = tested on: SK-MEL-28 melanoma

Structure (SMILES)	growth (HCT-15 colon)	growth (HT29 colon)	growth (SNB-75 CNS)	growth (SNB-19 CNS)	growth (U251 CNS)	growth (PC-3 prostate)	growth (SK-MEL-5 melanoma)	growth (UACC-62 melanoma)	growth (LOX IMVI melanoma)	growth (SK-MEL-28 melanoma)
COc1cccc(CCC(=O)c2cc3c(N)c(C(=O)Nc4ccccc4)sc3nc2C)c1	17.5%	16.7%	9.14% (active)	38.5%	26.2%	49.8%	8.92% (active)	28.3%	26.4%	42%
COc1cc(-c2nc3sccn3c2-c2ccnc(NCCNS(=O)(=O)c3ccc(F)cc3)n2)ccc1F	13.2%	10.8%	52.7%	35.7%	17.5%	6.16% (active)	-75.3% (active)	-65.2% (active)	4.75% (active)	19.2%
c1cnc2nc3c(cc2c1)oc1ccccc13	101%	105%	76.6%	92%	97%	104%	91.2%	87.1%	97.7%	111%
COc1cc2nc(-c3ccc(C(F)(F)F)cc3)cc(OCCN3CCCC3)c2cc1OC	67.3%	66.4%	71.6%	88.7%	76.8%	73.8%	84.4%	93.3%	27%	78.6%
COc1cc(C2NC(c3cc(OC)c(OC)c(OC)c3)C(C#N)(C#N)C2(C#N)C#N)cc(OC)c1OC (stereo not given)	97.9%	105%	80.7%	98.5%	106%	99.3%	89.5%	98.2%	98.2%	96.5%
Cn1c2c(Cl)c(Cl)ccc2c2cc(N)[nH]c(=O)c21	97.1%	92.8%	77.7%	98.4%	93.8%	64.6%	81.7%	87.2%	76.1%	103%
CN1CCN(c2cnc(C(=O)Nc3cc(F)cc4cccnc34)cn2)CC1	30.8%	42.6%	95.2%	87.4%	79.9%	21.4%	89.2%	95.3%	59.6%	67.8%
Cc1[nH]n(C(=O)c2ccncc2)c(=O)c1N=Nc1ccc(F)c(Cl)c1	111%	109%	92.4%	99.1%	112%	116%	107%	106%	111%	107%
COc1ccccc1C(C[N+](=O)[O-])c1c(-c2ccccc2)[nH]c2cc(C)ccc12 (stereo not given)	44%	35.8%	42.7%	81%	83.9%	69.5%	74.9%	43.8%	70.1%	78.9%
CC(=O)CCSc1ccc(OC(C)=O)cc1	101%	90.1%	86.8%	97.8%	95.3%	83.8%	96.1%	93.1%	98.1%	107%
O=c1nc2n(nc1/C=C/c1ccco1)CC(c1ccc(Cl)cc1)=NN2	135%	109%	91.6%	96.5%	115%	97.6%	99.9%	97.6%	113%	120%
Cc1ccc(-c2csc(/N=C3\C(=O)Nc4ccccc43)n2)cc1	32%	-8.75% (active)	55.5%	22.8%	-47.5% (active)	2.72% (active)	-20.2% (active)	0.615% (active)	-0.0538% (active)	13.7%
C=C(C)[C@H]1CC/C(C)=C/CC[C@]2(C)O[C@H]2CC/C(COC(=O)[C@@H](OC(C)=O)[C@H](NC(=O)c2ccccc2)c2ccccc2)=C\[C@@H]1O	105%	102%	72.6%	81.8%	99.2%	90.1%	78.8%	59.3%	93.1%	104%
CCc1c(Nc2ccc(C)cc2)nc(N)[nH]c1=O	103%	100%	87%	98.9%	101%	95.4%	102%	87.2%	105%	101%
NC(=S)N/N=C/c1ccc(OC(=O)COc2cc(Cl)c(Cl)cc2Cl)cn1	81%	70.7%	98.8%	91.6%	54%	59.8%	21.8%	39.7%	25.1%	89%
COc1ccc(/C=N/NC(=O)c2cccc3cc[nH]c23)cc1O	33.2%	19.7%	18.6%	39.7%	26.6%	31.5%	2.92% (active)	33%	53.1%	63.4%
COc1ccc(NC(=O)c2sc3nc(C)c(C(=O)CCc4cccc(OC)c4)cc3c2N)cc1	46.7%	67.4%	65.7%	73.5%	78.3%	79.5%	61.9%	63.7%	75.4%	83%
COc1ccccc1/C=C1\COc2ccc(-c3ccccc3)cc2C1=O	22.7%	5.36% (active)	42.2%	69.1%	17.3%	27.2%	27.5%	40.6%	18.7%	57.3%
CCCCCCCCCCCCC1CCC/C=C\CCC(=O)O1 (stereo not given)	101%	102%	84.6%	101%	110%	87%	104%	101%	105%	118%
CCCCCCOc1ccc(C(=N)N(CCCC)CCCC)c2ccccc12	-82.1% (active)	-83.2% (active)	-98.9% (active)	-88.9% (active)	-77.7% (active)	-84.2% (active)	-99.3% (active)	-86% (active)	-92.6% (active)	-94.3% (active)
C[C@]12CCc3nc(Nc4cccc(O)c4)sc3C1=CC[C@@H]1[C@@H]2CC[C@]2(C)/C(=N\NC(N)=S)CC[C@@H]12	-29% (active)	3.21% (active)	1.36% (active)	57.9%	11.9%	20.1%	36.7%	73.1%	-73.8% (active)	9.46% (active)
CNC(=O)NCC1OC(n2cnc3c(NC(=O)Nc4ccccc4)ncnc32)C(O[Si](C)(C)C(C)(C)C)C1O[Si](C)(C)C(C)(C)C (stereo not given)	21.3%	-67.7% (active)	45.8%	76.1%	17.2%	7.78% (active)	48.2%	41.9%	13.3%	60%
COc1cc(NCCCN(CC(C)C)C2CCCC2)c2ncccc2c1	63.6%	71.8%	71%	84.6%	76.6%	59.4%	72.2%	73.6%	58.7%	71.2%
FC(F)(F)c1cccc(Nc2ccccc2)c1	99.4%	105%	94.7%	98.2%	97.7%	102%	103%	96.5%	98.7%	102%
NC(=O)CN1CCN(c2ccccc2Cl)CC1	107%	101%	119%	118%	111%	105%	110%	113%	109%	110%
CS(=O)(=O)c1ccc(-c2cc3c(oc2=O)-c2ccccc2OC3O)cc1 (stereo not given)	94.4%	105%	84.6%	89%	97.7%	89.8%	101%	92.2%	98%	101%
COc1ccc(CNC(=O)COc2ccc(/C=N/Nc3nc4ccccc4s3)cc2)cc1	31%	35.5%	-2.77% (active)	36.8%	21.6%	15.5%	23.6%	34%	46.5%	35.2%
